Test [1] in a line: NCI Yeast Anticancer Drug Screen. Data for the rad50 strain (AID 155).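 Also: 0% = growth of vehicle-only cultures of the same strain.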 The following applies: S. cerevisiae rad50 strain growth inhibition, hits give high values. The gist of the method: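 Compounds were tested on a yeast strain with an engineered DNA damage repair alteration; the reported value is growth inhibition normalised to vehicle treatment.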
Test [2] is described as follows: NCI Yeast Anticancer Drug Screen. Data for the mec2-1 strain (AID 157). The following applies: S. cerevisiae mec2-1 strain, hits give high values. The gist of the method:
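mec2-1 yeast strain, carrying an alteration in DNA damage repair or cell cycle control, was exposed to compounds; growth inhibition was measured relative to vehicle-treated controls.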

The nature of test [3]: NCI Yeast Anticancer Drug Screen. Data for the sgs1 mgt1 strain (AID 161).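 Also: 0% = growth of cultures given vehicle only.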 The following applies: S. cerevisiae sgs1 mgt1 strain, hits give high values. The gist of the method:
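Compounds are added to genetically altered yeast, and growth is compared with cultures given vehicle alone to give percent inhibition.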

The nature of test [4]: NCI Yeast Anticancer Drug Screen. Data for the cln2 rad14 strain (AID 165).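 Also: 0% = growth equal to vehicle treated cultures.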 The following applies: S. cerevisiae cln2 rad14 strain, hits give high values. The gist of the method: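 Yeast carrying cln2 and rad14 alterations (cell cycle control and DNA damage repair) were exposed to compounds. Growth inhibition was measured against vehicle-treated controls.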
Test [5] can be described thus: NCI Yeast Anticancer Drug Screen. Data for the bub3 strain (AID 167). The following applies: S. cerevisiae bub3 mutant strain, hits give high values. The gist of the method:
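Growth of a checkpoint-deficient yeast mutant is measured after compound exposure. Values represent inhibition relative to vehicle.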

The nature of test [6]: NCI Yeast Anticancer Drug Screen. Data for the mlh1 rad18 strain (AID 175). The conditions noted are these: S. cerevisiae mlh1 rad18 strain growth inhibition, hits give high values. In short, it runs like this:
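Growth inhibition of the yeast strain was measured after compound exposure and expressed relative to vehicle-treated controls. The strain carries defined defects in DNA damage repair.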

The mark [7] stands for this setting: at 5.0 µM (retest, dose inferred, filed as 0.5).
Where [8] appears, read: at 50.0 µM (retest, dose inferred, filed as 5.0).

About 79,000 compounds went through this panel and 15% of them were active in at least one assay; those are over-represented in the sample as a whole. A number with no mark means an inactive call. Activity calls are given as the source filed them. Rule as the data show it: active = growth inhibition above about 70%; inactive = the rest.

Consider 10 compounds from PubChem BioAssay (NCI).

`CC(C)N=Cc1cc(I)cc(I)c1O.CC(C)N=Cc1cc(I)cc(I)c1O.[Co]`: the growth inhibition in test [1] (setting [7]) was 99% (active); in test [1] (setting [8]) it was 99% (active); in test [1] (at 50.0 µM), 96.8% (active); in test [2] (setting [7]), 99% (active); in test [2] (setting [8]) it was 99% (active); in test [2] (at 50.0 µM), 97.6% (active). The growth inhibition is 99% (active) in test [3] (setting [7]); 99% (active) in test [3] (setting [8]); 97.2% (active) in test [3] (at 50.0 µM); 98% (active) in test [4] (setting [7]); 98% (active) in test [4] (setting [8]); 96.1% (active) in test [4] (at 50.0 µM). For the same compound, the growth inhibition in test [5] (setting [7]) is 98% (active); in test [5] (setting [8]) it was 99% (active); in test [5] (at 50.0 µM), 96.5% (active); in test [6] (setting [7]), 99% (active); in test [6] (setting [8]) it was 99% (active); in test [6] (at 50.0 µM), 97% (active).

`COC(=O)C(=O)C(C(=O)C(=O)Nc1ccc(C)cc1C)c1nc2ccccc2[nH]c1=O` (stereo not given): the growth inhibition in test [1] (setting [7]) is 21%; in test [1] (setting [8]), 21%; in test [1] (at 50.0 µM) it was 17%; in test [2] (setting [7]) it was 8%; in test [2] (setting [8]), 8%; in test [2] (at 50.0 µM), 20.8%. Moreover, the growth inhibition in test [3] (setting [7]) is -2%; in test [3] (setting [8]), -2%; in test [3] (at 50.0 µM), 39.2%; in test [4] (setting [7]), 5%; in test [4] (setting [8]) it was 5%; in test [4] (at 50.0 µM), -57.3%. In addition, the growth inhibition in test [5] (setting [7]) was -6%; in test [5] (setting [8]) it was -6%; in test [5] (at 50.0 µM), 34%; in test [6] (setting [7]) it was 7%; in test [6] (setting [8]) it was 7%; in test [6] (at 50.0 µM), 49.8%.

`ClCCOCCOc1c(Cl)cc(Cl)c(Cl)c1Cl`: the growth inhibition is 6% in test [1] (setting [7]); 12% in test [1] (setting [8]); 58.4% in test [1] (at 50.0 µM); 0% in test [2] (setting [7]); 13% in test [2] (setting [8]); 27.6% in test [2] (at 50.0 µM). Further, the growth inhibition in test [3] (setting [7]) is 9%; in test [3] (setting [8]) it was 58%; in test [3] (at 50.0 µM), 43.5%; in test [4] (setting [7]) it was 4%; in test [4] (setting [8]), -11%; in test [4] (at 50.0 µM) it was -26.7%. Further, the growth inhibition is 3% in test [5] (setting [7]); 14% in test [5] (setting [8]); 59.6% in test [5] (at 50.0 µM); 9% in test [6] (setting [7]); 26% in test [6] (setting [8]); 71% (active) in test [6] (at 50.0 µM).

Regarding `C=C(CN1CCOCC1)C(=O)c1ccccc1`, the growth inhibition in test [1] (setting [7]) is -23%; in test [1] (setting [8]) it was 66%; in test [1] (at 50.0 µM), 74.5% (active); in test [2] (setting [7]), 18%; in test [2] (setting [8]) it was 80% (active); in test [2] (at 50.0 µM) it was 90.2% (active). Besides, the growth inhibition was 8% in test [3] (setting [7]); 73% (active) in test [3] (setting [8]); 85.5% (active) in test [3] (at 50.0 µM); -16% in test [4] (setting [7]); 24% in test [4] (setting [8]); 60.9% in test [4] (at 50.0 µM). The growth inhibition in test [5] (setting [7]) is 3%; in test [5] (setting [8]), 72% (active); in test [5] (at 50.0 µM), 91% (active); in test [6] (setting [7]), -13%; in test [6] (setting [8]), 92% (active); in test [6] (at 50.0 µM), 95% (active).

As to `O=C(O)c1ccc(C(O)(c2ccccc2)c2ccccc2)cc1`, the growth inhibition was -9% in test [1] (setting [7]); 65% in test [1] (setting [8]); 63.4% in test [1] (at 50.0 µM); 11% in test [2] (setting [7]); 95% (active) in test [2] (setting [8]); 86% (active) in test [2] (at 50.0 µM). For the same compound, the growth inhibition in test [3] (setting [7]) is -9%; in test [3] (setting [8]), 90% (active); in test [3] (at 50.0 µM), 98% (active); in test [4] (setting [7]), -1%; in test [4] (setting [8]) it was 90% (active); in test [4] (at 50.0 µM), 82.3% (active). Also, the growth inhibition in test [5] (setting [7]) was -3%; in test [5] (setting [8]) it was 97% (active); in test [5] (at 50.0 µM), 77.7% (active); in test [6] (setting [7]), 3%; in test [6] (setting [8]), 93% (active); in test [6] (at 50.0 µM), 96.4% (active).

For `OC(C/C=N/Nc1ccccc1)(C(F)(F)Cl)C(F)(F)Cl`, the growth inhibition in test [1] (setting [7]) is -13%; in test [1] (setting [8]), 97% (active); in test [1] (at 50.0 µM), 89.2% (active); in test [2] (setting [7]), -11%; in test [2] (setting [8]), 99% (active); in test [2] (at 50.0 µM), 90.9% (active). Also, the growth inhibition is -10% in test [3] (setting [7]); 98% (active) in test [3] (setting [8]); 91.7% (active) in test [3] (at 50.0 µM); 2% in test [4] (setting [7]); 98% (active) in test [4] (setting [8]); 89.5% (active) in test [4] (at 50.0 µM). For the same compound, the growth inhibition in test [5] (setting [7]) is 5%; in test [5] (setting [8]), 98% (active); in test [5] (at 50.0 µM), 91.8% (active); in test [6] (setting [7]), -18%; in test [6] (setting [8]), 98% (active); in test [6] (at 50.0 µM) it was 89.6% (active).

On to `CC(=O)O[C@H]1CC[C@]2(C)C34OC3C[C@]3(C)[C@@H](C(C)=O)CC[C@H]3[C@]43C=C[C@@]2(C1)C1C(=O)OC(=O)C13` (stereo not given in full), for which the growth inhibition in test [1] (setting [7]) is 10%; in test [1] (setting [8]), 60%; in test [1] (at 50.0 µM), 88.2% (active); in test [2] (setting [7]) it was 6%; in test [2] (setting [8]) it was 45%; in test [2] (at 50.0 µM), 89.9% (active). Moreover, the growth inhibition was 5% in test [3] (setting [7]); 48% in test [3] (setting [8]); 75.9% (active) in test [3] (at 50.0 µM); 0% in test [4] (setting [7]); 34% in test [4] (setting [8]); 84.2% (active) in test [4] (at 50.0 µM). Also, the growth inhibition in test [5] (setting [7]) was 2%; in test [5] (setting [8]), 42%; in test [5] (at 50.0 µM), 92.4% (active); in test [6] (setting [7]), -2%; in test [6] (setting [8]), 85% (active); in test [6] (at 50.0 µM), 93.2% (active).

Turning to `O=C1CC(=Nc2ccc([N+](=O)[O-])cc2)NN1c1c(Cl)cc(Cl)cc1Cl`, the growth inhibition in test [1] (setting [7]) was -20%; in test [1] (setting [8]), 47%; in test [1] (at 50.0 µM), 90.7% (active); in test [2] (setting [7]), -24%; in test [2] (setting [8]) it was 69%; in test [2] (at 50.0 µM), 92% (active). The growth inhibition in test [3] (setting [7]) is -15%; in test [3] (setting [8]), 96% (active); in test [3] (at 50.0 µM) it was 92.7% (active); in test [4] (setting [7]), -15%; in test [4] (setting [8]), 57%; in test [4] (at 50.0 µM) it was 89.4% (active). Moreover, the growth inhibition in test [5] (setting [7]) is -24%; in test [5] (setting [8]), 95% (active); in test [5] (at 50.0 µM), 91.7% (active); in test [6] (setting [7]), -65%; in test [6] (setting [8]), 89% (active); in test [6] (at 50.0 µM), 89.5% (active).

In the case of `COC(=O)c1cccc2cccc(C(=O)Nc3ccc(C)cc3C)c12`, the growth inhibition is 74% (active) in test [1] (setting [7]); 99% (active) in test [1] (setting [8]); 86.2% (active) in test [1] (at 50.0 µM); 79% (active) in test [2] (setting [7]); 99% (active) in test [2] (setting [8]); 91.9% (active) in test [2] (at 50.0 µM). The growth inhibition was 60% in test [3] (setting [7]); 99% (active) in test [3] (setting [8]); 83.2% (active) in test [3] (at 50.0 µM); 33% in test [4] (setting [7]); 99% (active) in test [4] (setting [8]); 87.7% (active) in test [4] (at 50.0 µM). Besides, the growth inhibition was 76% (active) in test [5] (setting [7]); 92% (active) in test [5] (setting [8]); 90.5% (active) in test [5] (at 50.0 µM); 90% (active) in test [6] (setting [7]); 99% (active) in test [6] (setting [8]); 89.7% (active) in test [6] (at 50.0 µM).

`C[n+]1c(/C=C/c2cccc([N+](=O)[O-])c2)sc2ccccc21`: the growth inhibition in test [1] (setting [7]) is 10%; in test [1] (setting [8]) it was 97% (active); in test [1] (at 50.0 µM), 97.6% (active); in test [2] (setting [7]), 15%; in test [2] (setting [8]) it was 99% (active); in test [2] (at 50.0 µM), 96.2% (active). For the same compound, the growth inhibition in test [3] (setting [7]) was -1%; in test [3] (setting [8]), 98% (active); in test [3] (at 50.0 µM), 97.9% (active); in test [4] (setting [7]) it was 14%; in test [4] (setting [8]) it was 97% (active); in test [4] (at 50.0 µM) it was 98.8% (active). Besides, the growth inhibition in test [5] (setting [7]) is 7%; in test [5] (setting [8]), 97% (active); in test [5] (at 50.0 µM), 96% (active); in test [6] (setting [7]) it was 13%; in test [6] (setting [8]) it was 98% (active); in test [6] (at 50.0 µM), 99.2% (active).
